# Bioassay records as filed in PubChem.
# Hits are enriched below; roughly 0.61% of the tested compounds scored in any of these assays.
# CatB inh – human cathepsin B inhibitors, primary screen, biochemical, fluorogenic substrate; P07858; purified cathepsin B, fluorescence; inhibition, %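 (tested at 10 µM)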; actives 0.1% (n = 63,000); AID 453, 2006; in the data active = inhibition above about 21%
# WNV NS2B-NS3 inh – inhibitors of WNV NS2B-NS3 protease, primary screen, biochemical, fluorogenic substrate. Genome polyprotein (West Nile virus), P06935. fluorogenic substrate Ex360/Em465; active compounds read low. AID 577, 2007. actives 0.18% (n = 65,000). z-score (test concentration not listed); in the data active = z-score below about -3
# Target sequence (P06935 1371-1501 limits assumed): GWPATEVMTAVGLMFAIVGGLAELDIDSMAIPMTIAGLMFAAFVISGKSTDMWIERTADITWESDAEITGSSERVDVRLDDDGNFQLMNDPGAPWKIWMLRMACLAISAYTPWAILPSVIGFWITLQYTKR
# Target sequence (P06935 1502-1679 limits assumed): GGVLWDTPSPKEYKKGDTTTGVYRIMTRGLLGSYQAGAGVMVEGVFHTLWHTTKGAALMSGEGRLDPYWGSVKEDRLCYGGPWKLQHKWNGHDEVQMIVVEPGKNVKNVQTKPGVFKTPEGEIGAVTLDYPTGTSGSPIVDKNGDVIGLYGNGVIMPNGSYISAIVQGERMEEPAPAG
# mHtt clearance – clearance of mutant huntingtin inclusions, primary screen, imaging, HeLa Exon1htt(103Q)mCFP, confocal imaging; aggregate imaging; zero = plate's median compound well; inhibition, % at 1.5 µM; actives 0.42% (n = 47,000);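 active = inhibition of aggregate fluorescence above about 70%, also judged a hit by eye on the cell image, limit read from the data, passing the limit was not always enough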;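 also: cells exposed to compound for three days before fixation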
# CatS inh – inhibitors of human cathepsin S, biochemical, compound mixtures; recombinant cathepsin S, AMC dipeptide fluorescence, pooled mixtures; inhibition, %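 (tested at 5 µM per compound within 10-compound mixtures)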; actives 0.06% (n = 62,000); AID 501, 2006; in the data active = inhibition above about 32%, passing the limit was not always enough
# CatB mix inh – cathepsin B inhibitors from pooled compounds, primary screen, biochemical, compound mixtures, AMC fluorescence; AID 488, 2006; Purified cathepsin B, AMC dipeptide fluorescence; inhibition, %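 (ten-compound pools at 5 µM per compound and 50 µM total)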; actives 0.06% (n = 62,000); in the data active = inhibition above about 22%, passing the limit was not always enough
# CatL block – inhibitors of human cathepsin L, biochemical; Procathepsin L (Homo sapiens), P07711; purified cathepsin L, fluorogenic substrate, fluorescence; inhibition, %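 (tested at 10 µM)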; actives 0.17% (n = 58,000); AID 460, 2006; in the data active = inhibition above about 45%
# Target sequence (P07711 114-288 limits assumed): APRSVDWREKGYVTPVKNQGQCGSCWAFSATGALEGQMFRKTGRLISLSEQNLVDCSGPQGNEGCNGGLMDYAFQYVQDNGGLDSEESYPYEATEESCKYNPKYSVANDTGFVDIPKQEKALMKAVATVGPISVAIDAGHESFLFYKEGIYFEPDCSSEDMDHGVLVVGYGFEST
# Target sequence (P07711 292-333 limits assumed): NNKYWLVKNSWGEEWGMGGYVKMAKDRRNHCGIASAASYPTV
# Numbers stand for hits; i = inactive; nt = no result given.
SMILES,CatB inh,WNV NS2B-NS3 inh,mHtt clearance,CatS inh,CatB mix inh,CatL block
N#Cc1ccsc1NC(=O)c1cnccn1,65.5,i,i,i,i,i
CCN1CCN(c2cc(C)c3cc(NC(=O)c4cnccn4)ccc3n2)CC1,i,i,nt,i,i,i
O=C(Cn1nc(C(F)(F)F)c2c1CCCC2)Nc1ccc2c(c1)OCO2,i,i,i,i,i,i
Cn1c(=O)c2c(ncn2CCO)n(C)c1=O,i,i,nt,i,i,i
Cc1cc(-c2ccccc2)nc(N2CCC(C(=O)NCC3CCCCC3)CC2)n1,nt,nt,i,nt,nt,nt
COc1ccccc1-c1nc2n(n1)C(c1ccccc1Cl)C(C(N)=O)=C(C)N2 (stereo unspecified),i,i,i,i,i,i
CSc1ccc(S(=O)(=O)Nc2ccc(F)cc2)cc1,i,i,i,i,i,i
CCOc1ccc(S(=O)(=O)n2nnc3ccccc32)cc1C,i,i,74,i,i,i
CC1CCCCN1CCNC(=O)c1cc2c(=O)n(C)c3ccccc3c2n1C (stereo unspecified),i,i,i,i,i,i
Cc1nn(-c2ccc(Cl)cc2)c2[nH]c(=O)c(CNCc3ccc4c(c3)OCO4)cc12,i,i,i,i,i,i
Cc1cccc(NC(=O)Cc2noc3ccccc23)c1,nt,nt,84.0,nt,nt,nt
CCc1nnc(NC(=O)CSc2nnc3c4ccccc4n(C)c3n2)s1,i,i,nt,i,i,i
Cc1sc2nc(CN(C(=O)NC3CCCCC3)C3CCCCC3)[nH]c(=O)c2c1C,nt,nt,i,nt,nt,nt
Cc1nn(C(C)(C)C)c(OC(=O)c2cccs2)c1S(=O)(=O)c1ccccc1,i,i,i,i,i,i
C[C@]12C=CC(=O)C=C1CC[C@H]1[C@@H]3C[C@@H](O)[C@](O)(C(=O)CO)[C@@]3(C)C[C@H](O)[C@@]12F,nt,i,nt,i,i,94.2
Cc1nc(CCNC(=O)COc2ccccc2)cs1,i,i,74,i,i,i
COc1ccc(C(=O)CSc2nnc(-c3ccc(C)cc3)o2)cc1,i,-4.12,i,i,i,i
CC(=O)Nc1nc2n(n1)C(c1ccc(F)cc1)C=C(c1ccccc1)N2 (stereo unspecified),i,i,i,i,i,49
O=C(c1ccc2c(c1)N(Cc1ccccc1)CCS2)N1CCCCC1,nt,nt,i,nt,nt,nt
COc1ccc(OC)c(C2C(C(N)=O)=C(C)Nc3nc(-c4cccc(Cl)c4)nn32)c1 (stereo unspecified),i,-4.8,nt,i,i,i
CCOC(=O)Cc1cc(=O)[nH]c(Nc2nc3ccccc3o2)n1,i,i,i,i,i,i
COc1ccc(S(=O)(=O)n2nc(OC(=O)c3ccccc3)cc2N)cc1,39.1,-6.36,i,i,29.1,i
Cc1csc2nc(CNC(=O)C3CC=CCC3C(=O)O)cn12 (stereo unspecified),i,-4.32,i,i,i,i
O=C(CCCN1C(=O)c2cccc3cccc(c23)C1=O)N1CCc2ccccc2C1,nt,nt,i,nt,nt,nt
Cc1ccc(S(=O)(=O)NCCNC(=O)CN2CCCC2)cc1,i,i,nt,i,i,i
SMILES,CatB inh,WNV NS2B-NS3 inh,mHtt clearance,CatS inh,CatB mix inh,CatL block
COc1ccc(S(=O)(=O)n2nc(OC(=O)c3cccs3)cc2N)cc1,76.0,-5.56,i,i,68.4,i
O=C(Nc1ccccc1-c1ccccc1)c1cnccn1,i,i,nt,i,i,i
COc1ccc(C2CC(c3ccc(Cl)cc3)Nc3nc(NC(=O)c4ccco4)nn32)cc1 (stereo unspecified),i,i,75,i,i,i
CC(=O)/C(=C/N(C)C)Sc1ccc(C)cc1,nt,nt,i,nt,nt,nt
CN(C)CCNc1nc2c(c(=O)[nH]c(=O)n2C)n1CC(O)COc1ccc(Cl)cc1 (stereo unspecified),i,i,i,i,i,47
CCn1c(NCc2cc(Br)ccc2NS(=O)(=O)c2ccc(C)cc2)nc2ccccc21,nt,nt,i,nt,nt,nt
FC(F)C(F)(F)C(F)(F)C(F)(F)c1cc(-c2ccccc2)n[nH]1,nt,i,nt,i,i,nt
COc1ccc(S(=O)(=O)n2nc(OC(=O)c3ccc(C)cc3)cc2N)cc1,49,i,nt,i,32,i
O=C(N/C(=C/c1ccc(Br)cc1)c1nc2ccccc2[nH]1)c1ccco1,nt,nt,80.0,nt,nt,nt
CCN1CCN(CNC(=O)c2cnccn2)CC1,i,-4.8,i,i,i,nt
CC(C)C[C@H](N)c1nnc(S(=O)(=O)Cc2ccc(F)cc2)o1,i,i,nt,i,i,i
O=C(Cn1nc(C(F)(F)F)c2c1CCC2)NCc1ccc(Cl)cc1,nt,nt,i,nt,nt,nt
CCc1ccccc1NC(=O)CSc1nnc(Cn2nnc3ccccc32)n1C,nt,nt,i,nt,nt,nt
COc1ccc(NS(=O)(=O)c2ccc(SC)cc2)cc1,i,i,86,i,i,nt
CCCCc1c(C)nn(-c2nnc3c4ccccc4n(C)c3n2)c1C,i,i,nt,nt,nt,94.3
COCCNC(=O)C(c1ccccc1)N(C(=O)Cn1nnc2ccccc21)c1cccnc1 (stereo unspecified),i,i,nt,i,i,nt
CCOc1ccc(-c2nnn(CC(=O)NCc3ccc4c(c3)OCO4)n2)cc1,nt,nt,75.7,nt,nt,nt
C=CCCCCCCCCC(=O)NNC1=CC(=O)CC(C)(C)C1,nt,nt,i,nt,nt,nt
Cn1c(C(=O)NCCCN2CCCC2=O)cc2c(=O)n(C)c3ccccc3c21,i,i,nt,i,i,i
CSc1nc(C2CC2)cc(-c2cccs2)c1C#N,48.1,i,i,i,i,i
O=C(Nc1ccccc1)N1CCCc2ccccc21,nt,nt,83,nt,nt,nt
CCN(CC)CCNc1nc2c(c(=O)[nH]c(=O)n2C)n1CC(O)COc1ccc(Cl)cc1Cl (stereo unspecified),i,i,i,i,i,i
CC(C)CCn1cnc2c1c(=O)n(C)c(=O)n2C,nt,i,73,nt,nt,nt
COc1ccc(S(=O)(=O)n2nc(OC(=O)c3ccco3)cc2N)cc1,78.2,-7.66,i,i,67.5,i
O=C(/C=C\Nc1cccc(F)c1)c1ccc2c(c1)OCO2,i,i,84,i,i,nt
SMILES,CatB inh,WNV NS2B-NS3 inh,mHtt clearance,CatS inh,CatB mix inh,CatL block
COc1ccc(OC)c(NC(=O)Cn2cc(C#N)c3ccccc32)c1,i,i,i,i,i,i
CCOc1ccc(-c2nnn(CC(=O)NCc3cccs3)n2)cc1,i,i,i,i,i,i
Cc1ccc(SCC(=O)NC(=O)NCc2ccco2)cc1C,nt,nt,i,nt,nt,nt
COc1ccc2nc(/N=C\N(C)C)sc2c1,41,i,i,i,i,i
COCCNC(=O)c1ccc(CN2CCOCC2)cc1,nt,nt,i,nt,nt,nt
O=C(Cn1nnc(-c2ccccc2Cl)n1)N1CCN(S(=O)(=O)c2ccc(Cl)cc2)CC1,i,i,76,i,i,i
CC(=O)Oc1oc(-c2ccccc2)nc1/C=N/c1ccccn1,i,i,nt,nt,nt,i
CCOC(=O)CSc1nc2sc3c(c2c(=O)n1C1CCCCC1)CCN(C)C3,nt,nt,i,nt,nt,nt
COC(=O)c1ccc(NC(=O)Cn2nc(-c3ccncc3)nc2SCC(=O)Nc2nccs2)cc1,nt,nt,i,nt,nt,nt
Cc1ccc(C)c(N2CCN(C(=O)CNS(=O)(=O)c3cccs3)CC2)c1,nt,nt,i,nt,nt,nt
CC(C)(C)c1cc(NC(=O)c2cccnc2)no1,i,i,78.2,i,i,i
CN(CCNC(=O)c1cc2c(=O)n(C)c3ccccc3c2n1C)Cc1ccccc1,i,i,nt,71.5,i,nt
